The source of these data is PubChem BioAssay.

Molecules are shown by their SMILES. The source made the active and inactive calls.

Sequence of Homeobox protein Hox-A13 (Mus musculus) (Q62424 whole entry, looked up): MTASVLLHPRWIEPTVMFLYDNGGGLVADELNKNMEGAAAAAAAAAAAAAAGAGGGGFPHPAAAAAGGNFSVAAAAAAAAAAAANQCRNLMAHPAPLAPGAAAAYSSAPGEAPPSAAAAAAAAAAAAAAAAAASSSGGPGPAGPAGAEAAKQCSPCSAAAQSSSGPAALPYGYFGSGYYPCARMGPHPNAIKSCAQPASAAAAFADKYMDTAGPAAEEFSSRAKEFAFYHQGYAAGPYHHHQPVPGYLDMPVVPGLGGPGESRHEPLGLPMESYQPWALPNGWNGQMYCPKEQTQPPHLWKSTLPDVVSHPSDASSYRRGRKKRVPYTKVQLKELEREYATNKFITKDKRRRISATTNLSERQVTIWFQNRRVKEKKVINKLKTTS

This experiment concerns the target Homeobox protein Hox-A13 (Mus musculus) (UniProt Q62424). As to the kind of experiment: inhibitors of HoxA13-DNA binding, primary screen, biochemical, fluorescence polarization, labeled oligonucleotide (AID 1185). To be noted: 15 min, higher = more signal, called active from +8 up or from −8 down.
On to `NCCCCCNC(=O)[C@@H]1C[C@@H]2C(=O)N[C@@H](Cc3ccccc3)C(=O)N2[C@@H]1c1ccc(O)cc1`, for which the z-score was -1.87 (inactive).

Consider `CN(C)CCCCCCNC(=O)[C@@H]1C[C@@H]2C(=O)N[C@@H](Cc3ccccc3)C(=O)N2[C@@H]1c1ccc(O)cc1`, for which the z-score was -2.65 (inactive).

`C=CC[C@]1(C(=O)NCc2ccccc2)N=C(c2ccc(OCCCO)cc2)O[C@H]1c1ccccc1N=[N+]=[N-]`: the z-score was -1.87 (inactive). The value for `CC(C)N1C(=O)[C@@]2(Cc3ccccc31)c1ccccc1C(=O)N(Cc1ccccc1Cl)[C@H]2c1ccc(CO)cc1` was -0.978 (inactive); that for `C=CCNC(=O)[C@@H]1[C@H]2C(=O)O[C@H](c3ccccc3)[C@H](c3ccccc3)N2[C@H](c2ccccc2OCCO)[C@@]12C(=O)N(C(=O)OCCOC)c1ccccc12` was -4.27 (inactive).

Regarding `C=C(COC)/C(=C/C[C@H](OC(C)=O)c1ccc(CO)o1)c1cc(C(=O)OC)ccc1OC`, the z-score was -4.87 (inactive). The value for `O=C1NC(=O)C2C1C=CC(C(O)c1cc(C(F)(F)F)cc(C(F)(F)F)c1)N2Nc1ccccn1` (stereo not given) was -3.28 (inactive); that for `OCCCC1=CC(c2cccs2)N(Cc2cc3c(cc2Br)OCO3)CC1` (stereo not given) was -2.36 (inactive). The value for `C[C@H]1NC(=O)[C@@]23C(=O)N[C@@H](Cc4ccccc4)C2[C@H](C)[C@@]2(C)O[C@H]2C3/C=C/C/C=C\CNC(=O)[C@@H]2CCCN2C1=O` (stereo not given in full) was -3.78 (inactive).

Take `COC(=O)[C@@]1(Cc2ccc(OC)cc2)[C@H]2c3cc(C(=O)N(C)C)n(Cc4ccc(S(C)(=O)=O)cc4)c3C[C@H]2CN1C(=O)c1ccccc1`: the z-score was -5.38 (inactive).
